Assay outcomes as filed in PubChem BioAssay.
HTR5A ag ctr: counter-screen for OPRM1-OPRD1 agonists: human HTR5A agonism; 340,000 tested, 0.61% active; activation, % at 9.3 µM; P47898; HTR5A agonist assay, luminescence, cell-based; AID 504692; in the data active = activation mostly above about 9.5%, no sharp cut-off; inactive = mostly below about 7.6%
Target sequence (P47898 whole entry, looked up): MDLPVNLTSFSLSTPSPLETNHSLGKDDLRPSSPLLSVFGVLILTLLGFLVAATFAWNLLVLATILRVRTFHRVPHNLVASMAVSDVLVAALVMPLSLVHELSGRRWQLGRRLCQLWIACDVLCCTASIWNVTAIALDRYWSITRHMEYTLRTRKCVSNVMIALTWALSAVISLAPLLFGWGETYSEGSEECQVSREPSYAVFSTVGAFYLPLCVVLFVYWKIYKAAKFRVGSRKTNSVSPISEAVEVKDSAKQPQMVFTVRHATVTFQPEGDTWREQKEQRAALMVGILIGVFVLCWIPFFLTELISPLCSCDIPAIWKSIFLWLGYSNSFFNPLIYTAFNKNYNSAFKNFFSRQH
MsrA inh: inhibits bovine methionine sulfoxide reductase A; purified bovine MsrA, absorbance read-out; inhibition, % at 15.5 µM; 360,000 tested, 0.75% active
OPRM1-OPRD1 ag: agonists of human mu-delta opioid receptor heterodimerization; P35372+P41143; cells, OPRM1-OPRD1 heterodimerization, luminescence; activation, % at 9.3 µM; 340,000 tested, 0.3% active; in the data active = activation above about 18%
MsrA act: activates bovine MsrA enzyme. purified bovine MsrA, absorbance read-out. AID 602163. 360,000 tested, 0.3% active. activation, % at 10.6 µM; in the data active = activation above about 7.5%
OPRM1-OPRD1 inv: inverse agonists of human mu-delta opioid receptor heterodimerization | inhibition, % at 9.3 µM | cell-based MOR-DOR heterodimer luminescence, inverse agonism | 340,000 tested, 0.21% active | P35372+P41143; in the data active = inhibition above about 22%, passing the limit was not always enough
HTR5A inv ctr: counter-screen for OPRM1-OPRD1 inverse agonists: human HTR5A inverse agonism. P47898. HTR5A cell line, luminescence. inhibition, % at 9.3 µM. 340,000 tested, 0.083% active. AID 504634; in the data active = inhibition mostly above about 23%, no sharp cut-off; inactive = mostly below about 18%
MsrA conf: bovine MsrA inhibition, confirmed | shares compounds with MsrA inh | purified bovine MsrA, absorbance read-out | inhibition, % at 15.5 µM | 2,300 tested, 41% active;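 also: coupled to thioredoxin reductase with NADPH and selenocystamine and DMSO as substrate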
Each line names hits and unclear results; the compound was inactive in the other large screens (follow-up assays come after a bar, where shown). Rows were chosen to be rich in hits. Some 1.9% of all compounds tested hit in one or more screens of this group. Rule as the data show it, unless noted: active = inhibition above about 4.5%; inactive = the rest.

Cc1ccc(C)c(N2CCN(C(=O)Nc3ccc4c(c3)N(C)C(=O)CS4)CC2)c1	none
CN(C)c1ccc(C(=O)NCC2CCCO2)cc1 (stereo not given)	none
Cn1cccc1/C=N/NC(N)=S	MsrA inh 7.4 | MsrA conf inactive
CCOC(=O)c1cc2ccc3ccccc3c2oc1=O	MsrA inh 15 | MsrA conf 10
COC(=O)C1=C(C)N(Cc2ccccc2C(F)(F)F)C(=NCc2cc(OC)c(OC)c(OC)c2)NC1c1cccc(F)c1 (stereo not given)	none (no result: HTR5A ag ctr, OPRM1-OPRD1 ag, MsrA act, OPRM1-OPRD1 inv, HTR5A inv ctr)
CCN(CC)c1ccc(C(=O)c2ccccc2C(=O)O)c(O)c1	MsrA inh 4.7 | MsrA conf 4.8
Cc1cc(C(=O)N/N=C/C=C/c2ccccc2)c(C)o1	MsrA inh 4.7 | MsrA conf inactive
Nc1[nH]c(C(=O)c2ccc(Br)cc2)c(-c2ccc3ccccc3c2)c1C(=O)NCCc1c[nH]c2ccccc12	none (no result: HTR5A ag ctr, OPRM1-OPRD1 ag, MsrA act, OPRM1-OPRD1 inv, HTR5A inv ctr)
C#CCn1c(=NC(=O)c2ccc(S(=O)(=O)N3CCCc4ccccc43)cc2)sc2cc(S(N)(=O)=O)ccc21	MsrA inh 5.3 | MsrA conf inactive
CC1=CC(Cc2ccccc2)N(C)C(C(N)=O)C1 (stereo not given)	none (no result: HTR5A ag ctr, MsrA inh, OPRM1-OPRD1 ag, OPRM1-OPRD1 inv, HTR5A inv ctr)
Cc1nn2c(=O)cc(CSc3ccccc3NC(=O)c3ccccc3F)nc2s1	MsrA inh 4.7 | MsrA conf inactive
COc1cc(NC(=O)Cc2ccccc2)c(C(=O)O)cc1OC	none
COc1ccc(C)cc1NC(=O)C(Sc1nnc(Nc2cc(C)ccc2OC)s1)c1ccccc1 (stereo not given)	MsrA inh 5.2 | MsrA conf inactive
O=C(CN1CCN(Cc2ccccc2)CC1)N/N=C/C=C/c1ccco1	MsrA inh 5.8 | MsrA conf inactive
O=C(NCCCc1ccccc1)C(=O)NCC1OCCN1S(=O)(=O)c1cc(F)ccc1F (stereo not given)	none
CCNC(=O)N1CCN(c2ccc(N3CCN(C(=O)NCC)[C@@H](C)C3)c(C)c2)[C@H](C)C1	none (no result: HTR5A ag ctr, OPRM1-OPRD1 ag, MsrA act, OPRM1-OPRD1 inv, HTR5A inv ctr)
OC(CN1CCN(Cc2ccccc2)CC1)c1ccc(F)cc1 (stereo not given)	none
Cc1cnc(C=O)c2cccc([N+](=O)[O-])c12	none (no result: HTR5A ag ctr, OPRM1-OPRD1 ag, OPRM1-OPRD1 inv, HTR5A inv ctr)
Cc1cc(NS(=O)(=O)c2ccc(NC(=O)c3cnc4sccn4c3=O)cc2)nc(C)n1	none
O=C(O)c1cccc(-c2ccc(/C=N/NC(=O)C3COc4ccccc4O3)o2)c1 (stereo not given)	MsrA inh 4.7 | MsrA conf inactive
Cc1nn2c(=O)cc(CSc3ccccc3NC(=O)c3ccccc3)nc2s1	MsrA inh 17.3 | MsrA conf 13.1
CCOC(=O)c1sc(N)c(C(N)=O)c1C	MsrA inh 4.9 (no result: HTR5A ag ctr, OPRM1-OPRD1 ag, OPRM1-OPRD1 inv, HTR5A inv ctr) | MsrA conf inactive
Cc1ccc(-c2nc(=S)c3c(n2Cc2ccco2)CC(C)(C)OC3)cc1	none (no result: MsrA inh)
COc1ccccc1Cc1c(-c2ccc(C)cc2)nc2ccc(C)cn12	none (no result: HTR5A ag ctr, OPRM1-OPRD1 ag, MsrA act, OPRM1-OPRD1 inv, HTR5A inv ctr)
Cc1ccc(S(=O)(=O)Nc2nc3c(s2)C(=O)CC(C)(C)C3)cc1	MsrA inh 6.7 | MsrA conf inactive
Cc1[nH]nc2c1C(c1ccc(F)cc1)N(c1ccccc1)C2=O (stereo not given)	none (no result: HTR5A ag ctr, OPRM1-OPRD1 ag, MsrA act, OPRM1-OPRD1 inv, HTR5A inv ctr)
N#C[C@H](N)[C@H]1O[C@@H](n2ccc(=O)[nH]c2=O)[C@H](O)[C@@H]1O	none (no result: HTR5A ag ctr, OPRM1-OPRD1 ag, MsrA act, OPRM1-OPRD1 inv, HTR5A inv ctr)
COc1ccc2[nH]c(C(=O)N/N=C/c3ccc(OC)c(O)c3)cc2c1	MsrA inh 7.5 | MsrA conf 7.8
CC(C)Oc1ccc(C2CC(=O)NC2=O)cc1 (stereo not given)	none
COC(=O)C1CC(Cl)CN1c1ncc(C(F)(F)F)cc1Cl (stereo not given)	MsrA inh 5.1 | MsrA conf inactive
CCOC(=O)C1(CCOC)CCN(Cc2ccncc2)CC1	none
CN(CCO)S(=O)(=O)c1ccc2c(c1)C(=NNC(N)=O)c1cc(S(=O)(=O)N(C)CCO)ccc1-2	MsrA inh 4.8 | MsrA conf inactive
Cc1sc2ncnc(NCC(c3ccccc3)N(C)C)c2c1C (stereo not given)	none
CC(C)C[C@H]1COc2ccc(Cl)cc2S(=O)(=O)N1C[C@H](NC(=O)OC(C)(C)C)C(C)C	none (no result: HTR5A ag ctr, OPRM1-OPRD1 ag, MsrA act, OPRM1-OPRD1 inv, HTR5A inv ctr)
Cc1ccc(Cn2nnc3c(=O)[nH]c(C4CCN(S(=O)(=O)c5ccc(C)cc5)CC4)nc32)cc1	none
COC(=O)c1ccc(C(=O)N=c2sccn2C)cc1	none
C/C(CC(C)C)=N\Nc1ccc(S(N)(=O)=O)cc1[N+](=O)[O-]	MsrA inh 11.4 | MsrA conf 5.6
COc1cc2c(cc1OC)C1CCc3cc4c(cc3C1N=C2)OCO4 (stereo not given)	none (no result: HTR5A ag ctr, OPRM1-OPRD1 ag, OPRM1-OPRD1 inv, HTR5A inv ctr)
N=C1C(=O)OCC1c1ccccc1NC(=O)Nc1ccccc1 (stereo not given)	none
Cn1cnc([N+](=O)[O-])c1Sc1nc(N)nc2c1ncn2C1CC(O)C(CO)O1 (stereo not given)	MsrA inh 5.5 | MsrA conf inactive
CCN(CC)c1ccc(C2NCC(c3ccc([N+](=O)[O-])cc3)O2)cc1 (stereo not given)	MsrA inh 5.3 | MsrA conf 4.7
CCCCNC(=O)C[C@@H]1C[C@@]2(C(=O)OCC)CCCC=C2N(CCC2=CCCCC2)C1=O	none (no result: HTR5A ag ctr, OPRM1-OPRD1 ag, MsrA act, OPRM1-OPRD1 inv, HTR5A inv ctr)
CC1(C)CC(=O)C2=C(C1)Nc1ccccc1NC2c1cccnc1 (stereo not given)	MsrA inh 5.4 | MsrA conf inactive
O=C(Nc1ccc(F)cc1)C(c1cc2ccccc2o1)N1CCN(c2ccncc2)CC1 (stereo not given)	none (no result: HTR5A ag ctr, OPRM1-OPRD1 ag, MsrA act, OPRM1-OPRD1 inv, HTR5A inv ctr)
O=C(N[C@H](Cc1ccccc1)C(=O)NCc1ccc(OC(F)(F)F)cc1)[C@H]1O[C@@H](n2ccc(=O)[nH]c2=O)[C@H](O)[C@@H]1O	none (no result: HTR5A ag ctr, OPRM1-OPRD1 ag, MsrA act, OPRM1-OPRD1 inv, HTR5A inv ctr)
COc1ccc(Cn2c(C)cc(O)cc2=O)cc1	none (no result: HTR5A ag ctr, OPRM1-OPRD1 ag, MsrA act, OPRM1-OPRD1 inv, HTR5A inv ctr)
Cc1cc(C)nc(NC(=O)c2cnc3sccn3c2=O)n1	MsrA inh 5.5 | MsrA conf 4.7
O=C(O)c1cccc(-c2ccc(/C=N/Nc3nn[nH]n3)o2)c1	MsrA inh 5.9 | MsrA conf 4.6
O=C(NNC(=S)Nc1ccc(Br)cc1)c1ccccc1	none
Cc1c(CN2CCN(c3ncc(Cc4ccccc4)cn3)CC2)c(=O)n(-c2ccccc2)n1C	none (no result: HTR5A ag ctr, OPRM1-OPRD1 ag, MsrA act, OPRM1-OPRD1 inv, HTR5A inv ctr)
CC(=O)c1ccc(N2CCN(C(=O)C3CCCN(S(=O)(=O)c4c(C)[nH]c(=O)[nH]c4=O)C3)CC2)cc1 (stereo not given)	MsrA inh 4.7 | MsrA conf inactive
O=C(NN=Cc1ccc(O)cc1)C(=O)NN=Cc1ccc(O)cc1	MsrA inh 6.1 | MsrA conf inactive
O=C(O)c1ccc(NC2=C/C(=N/S(=O)(=O)c3ccccc3)c3ccccc3C2=O)cc1	MsrA inh 65.4, OPRM1-OPRD1 ag 28.2 | MsrA conf 62.8
CCCCCCCCN1C(=O)[C@@H](CC(=O)NCc2cccc3ccccc23)C[C@@]2(C(=O)OC)C1=C[C@H](C(C)(C)C)O[C@@H]2C	none (no result: HTR5A ag ctr, OPRM1-OPRD1 ag, MsrA act, OPRM1-OPRD1 inv, HTR5A inv ctr)
COCCNC(=O)/C(C#N)=C/C=C/c1ccccc1	MsrA inh 7.1 | MsrA conf 5.3
